From PubChem BioAssay (NCI)
About 83,000 compounds went through this panel and 20% of them were active in at least one assay; those are over-represented in the sample as a whole.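 Interpretation: 100, growth as untreated; towards 0, rising growth inhibition; 0, no net growth; 0 to -100, cell death. Compounds scoring below 10 were considered active.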 Values without a mark were called inactive. Calls of active or inactive are those of the source.

Test system: MDA-MB-468 breast
Assay: NCI-60 one-dose screen, 48 h (100 = growth as untreated, 0 = no growth, -100 = all killed)
Conditions: 10 µM unless noted

SMILES	growth
c1ccc([I+]c2ccccc2)cc1	15.2%
Cc1cnc(-c2ccc(-c3ccc(NC(=O)Nc4c(F)cc(F)cc4F)cc3F)c3c2C(=O)NC3)[nH]1	39.6%
COc1cccc(/C=C2\Oc3cc(OCCCN4CCCC4)ccc3C2=O)c1OC	93.2%
CC(C)(C)[Si](C)(C)OC1[C@@H](CNC(=O)NC(=O)NC(N)=O)O[C@@H](n2cnc3c(NC(=O)Nc4ccccc4)ncnc32)[C@H]1O[Si](C)(C)C(C)(C)C (stereo not given in full)	99.1%
COc1ccc2c(c1)C(C)Cc1c(N(C)C)ncnc1N2C (stereo not given)	29.9%
CC1=C(CCC(C)N(C)Cc2ccc(OCCCN3CCCC3)cc2)C(C)(C)CCC1 (stereo not given)	-18.6% (active)
Cc1cc(N2CCN(CC(=O)Nc3ccc4c(ccn4Cc4ccccc4)c3)CC2)nc(N2CCOCC2)n1	67%
O=C(Nc1ccc(Cl)cc1)c1cc2cc(F)ccc2cc1O	-1.3% (active)
O=C(NNc1ccc(-c2ccccc2)nn1)c1ccccc1	103%
COc1cc(C2CC(=O)c3c(C)nn(-c4nc5ccccc5[nH]4)c3C2)cc(OC)c1OC (stereo not given)	82%
COc1ccc(NC(=O)/C(=C/N2C(=O)/C(=C/c3ccc(OC)c(OC)c3)NC2=S)C(C)=O)cc1	40.1%
CC(=O)Nc1ccc(S(=O)(=O)c2ccnc3cc(Cl)ccc23)cc1	9.85% (active)
COC1OC(C(O)C(O)CO)C(O)C(O)C1O (stereo not given)	101%
COc1ccc(/C=C(\C#N)n2nnc3ccc(Cl)cc32)cc1	28.9%
C=CC[C@]1(O)CC[C@H]2[C@@H]3CCc4cc(O)ccc4[C@H]3CC[C@@]21C	87.4%
Cc1ccc(C(=O)Nc2nc3c(s2)CN(Cc2ccccc2)CC3)cn1	67.1%
O=C(O)c1cc([N+](=O)[O-])ccc1Oc1ccccc1	101%
Cc1ccc2[nH]c3ccccc3c2c1	100%
O=c1[nH]c(CCl)nc2c1cnn2-c1ccccc1	96.6%
COc1cc2c(Nc3ccc(-c4ccc(N)cc4)cc3)ncnc2c(OC)c1OC	71.9%

SMILES	growth
Cc1cc(-c2cc(C)c(O)c(C)c2)cc(C)c1O	26.1%
C[C@@H]1C[C@@H]([C@@H](CC2CC(=O)NC(=O)C2)OC(=O)CC(=O)c2ccccc2)C(=O)[C@@H](C)C1	10.9%
Nc1nc(SCc2cccnc2)c2ncn(C3OC(CO)C(O)C3O)c2n1 (stereo not given)	97.4%
C=C(c1ccc(C(=O)O)c(F)c1)c1cc2c(cc1C)C(C)(C)CCC2(C)C	97.6%
COc1ccc(C)cc1NC(=O)SC(C)C	91.9% [100 µM]
Nc1nc(N)c2c(n1)NC(c1cccc(Nc3ccnc4cc(C(F)(F)F)ccc34)c1)CC(c1ccccc1)=N2 (stereo not given)	18.5%
Oc1ccc(C(c2ccc(O)cc2)c2ccc(Cl)cn2)cc1	-30.9% (active)
O=C(CNc1ncco1)Nc1ccc(S(=O)(=O)c2ccc(NC(=O)CNc3ncco3)cc2)cc1	-61.7% (active)
Cc1ccc(Nc2nnc(-c3ccc(Cl)cc3)o2)c(C)c1	75.4%
O=C1CCC(N2Cc3c(C#CCCCNC(=O)c4cc5c(o4)C(=O)c4ccccc4C5=O)cccc3C2=O)C(=O)N1 (stereo not given)	-47.1% (active)
O=C(NOC[C@H](O)CO)c1ccc(F)c(F)c1Nc1ccc(I)cc1F	106%
[Cl][Ru].c1ccc(-c2cc(-c3ccccn3)nc(-c3ccccn3)c2)cc1.c1ccc(-c2ccnc3c2ccc2c(-c4ccccc4)ccnc23)cc1	-66.3% (active)
CCCN1[C@@H]2CC[C@H]1/C(=C\c1ccc(OC)c(OC)c1)C(=O)/C2=C/c1ccc(OC)c(OC)c1	17.7%
N#Cc1c(-c2ccc(Cl)cc2)cc(-c2cc(O)ccc2O)nc1N	19.4%
O=C(O)C1CCC(=O)N1C(=O)OCc1ccccc1 (stereo not given)	106%
N#CCC1CCCC1	97.4%
NC(=S)c1csc(CCNC(=O)c2ccccc2)n1	109%
CN1C(=O)N(C)C2(c3ccccc3)n3c(s/c(=C\c4ccccc4)c3=O)=NNC12c1ccccc1 (stereo not given)	80.8%
OCCS	100%
CN(C)c1ccc(/C=N\Nc2cc(=O)[nH]c3ccc(Cl)cc23)cc1	107%
